Among all 5,500 compounds or so, about 2,000 (36%) were called active. Inconclusive results (about 18%) are left out. Rule as the data show it: active = normalized growth mostly below about 0.91 (no sharp cut-off); inconclusive = no clear call, values can overlap the other calls; inactive = mostly above about 0.92. The list shows a part of the results.
Experiment: chemical genetic growth profiling, strain panel (AID 1159580);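 also: tested at 20 µM; growth read once vehicle control cultures reached saturation at 30 °C; 1 = growth at the plate median or of vehicle wells; lower values mean less growth of the strain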
Conditions: growth OD

Measured: normalized growth

COc1ccc2cc1Oc1ccc(cc1)C[C@H]1c3cc(c(OC)cc3CCN1C)Oc1c(OC)c(OC)cc3c1[C@H](C2)N(C)CC3
inactive: S. cerevisiae deletion strains, locus YKL009W, strain mrt4, active compounds read low 1.02 | S. cerevisiae deletion strains, locus YKL068W, active compounds read low 1.01 | S. cerevisiae deletion strains, locus YKL085W, strain MDH1 (second series), active compounds read low 1.01 | S. cerevisiae deletion strains, locus YKL085W, strain MDH1, active compounds read low 1.01 | S. cerevisiae deletion strains, locus YKL160W, strain elf1, active compounds read low 0.99 | S. cerevisiae deletion strains, locus YKL190W, strain CNB1, active compounds read low 1.01 | S. cerevisiae deletion strains, locus YKR001C, strain vps1, active compounds read low 0.973 | S. cerevisiae deletion strains, locus YKR026C, strain gcn3, active compounds read low 1 | S. cerevisiae deletion strains, locus YKR091W, strain srl3, active compounds read low 1 | S. cerevisiae deletion strains, locus YLL001W, strain dnm1, active compounds read low 0.986 | S. cerevisiae deletion strains, locus YLL026W, active compounds read low 1 | S. cerevisiae deletion strains, locus YLL041C, strain sdh2, active compounds read low 1 | S. cerevisiae deletion strains, locus YLR027C, strain aat2, active compounds read low 1.01 | S. cerevisiae deletion strains, locus YLR039C, strain RIC1, active compounds read low 0.94 | S. cerevisiae deletion strains, locus YLR058C, strain SHM2, active compounds read low 1.01 | S. cerevisiae deletion strains, locus YLR102C, strain apc9, active compounds read low 1.01 | S. cerevisiae deletion strains, locus YLR113W, strain HOG1, active compounds read low 1.07 | S. cerevisiae deletion strains, locus YLR221C, strain rsa3, active compounds read low 1.01 | S. cerevisiae deletion strains, locus YLR258W, strain gsy2, active compounds read low 1.01 | S. cerevisiae deletion strains, locus YLR262C, strain YPT6 (second series), active compounds read low 0.975 | S. cerevisiae deletion strains, locus YLR262C, strain YPT6, active compounds read low 0.993 | S. cerevisiae deletion strains, locus YLR268W, strain sec22, active compounds read low 1.01 | S. cerevisiae deletion strains, locus YLR320W, strain mms22, active compounds read low 0.987 | S. cerevisiae deletion strains, locus YLR330W, strain CHS5, active compounds read low 1.02 | S. cerevisiae deletion strains, locus YLR342W, strain FKS1 (second series), active compounds read low 0.885 | S. cerevisiae deletion strains, locus YLR342W, strain FKS1, active compounds read low 1.01 | S. cerevisiae deletion strains, locus YLR357W, strain rsc2, active compounds read low 0.977 | S. cerevisiae deletion strains, locus YLR370C, strain arc18, active compounds read low 0.914 | S. cerevisiae deletion strains, locus YLR371W, strain rom2, active compounds read low 1.01 | S. cerevisiae deletion strains, locus YLR384C, strain iki3, active compounds read low 1.01 | S. cerevisiae deletion strains, locus YLR418C, strain cdc73, active compounds read low 0.96 | S. cerevisiae deletion strains, locus YML016C, strain PPZ1, active compounds read low 1 | S. cerevisiae deletion strains, locus YML032C, strain rad52, active compounds read low 1.01 | S. cerevisiae deletion strains, locus YML120C, strain ndi1, active compounds read low 1.02 | S. cerevisiae deletion strains, locus YML124C, strain tub3, active compounds read low 1.02 | S. cerevisiae deletion strains, locus YMR058W, strain fet3, active compounds read low 1 | S. cerevisiae deletion strains, locus YMR078C, strain ctf18, active compounds read low 1.02 | S. cerevisiae deletion strains, locus YMR125W, strain sto1, active compounds read low 0.992 | S. cerevisiae deletion strains, locus YMR129W, active compounds read low 1.02 | S. cerevisiae deletion strains, locus YMR205C, strain PFK2, active compounds read low 0.963 | S. cerevisiae deletion strains, locus YMR223W, strain ubp8, active compounds read low 0.986 | S. cerevisiae deletion strains, locus YMR231W, strain pep5, active compounds read low 1.01 | S. cerevisiae deletion strains, locus YMR263W, strain SAP30, active compounds read low 1 | S. cerevisiae deletion strains, locus YMR307W, strain GAS1, active compounds read low 0.966 | S. cerevisiae deletion strains, locus YNL067W, strain RPL9B, active compounds read low 1.01 | S. cerevisiae deletion strains, locus YNL071W, strain lat1, active compounds read low 0.998 | S. cerevisiae deletion strains, locus YNL128W, strain TEP1, active compounds read low 1.01 | S. cerevisiae deletion strains, locus YNL153C, strain GIM3, active compounds read low 0.995 | S. cerevisiae deletion strains, locus YNL183C, strain NPR1, active compounds read low 0.999 | S. cerevisiae deletion strains, locus YNL209W, strain ssb2, active compounds read low 0.995 | S. cerevisiae deletion strains, locus YNL233W, strain BNI4, active compounds read low 0.995 | S. cerevisiae deletion strains, locus YNL248C, strain rpa49, active compounds read low 1.01 | S. cerevisiae deletion strains, locus YNL250W, strain rad50, active compounds read low 1.02 | S. cerevisiae deletion strains, locus YNL271C, strain bni1, active compounds read low 1.01 | S. cerevisiae deletion strains, locus YNL298W, strain CLA4, active compounds read low 1.01 | S. cerevisiae deletion strains, locus YNL322C, strain KRE1 (second series), active compounds read low 1.01 | S. cerevisiae deletion strains, locus YNL322C, strain KRE1, active compounds read low 1.02 | S. cerevisiae deletion strains, locus YNR049C, strain mso1, active compounds read low 0.991 | S. cerevisiae deletion strains, locus YNR052C, strain pop2, active compounds read low 0.968 | S. cerevisiae deletion strains, locus YOL006C, strain TOP1, active compounds read low 0.632 | S. cerevisiae deletion strains, locus YOL012C, strain htz1 0.904 | S. cerevisiae deletion strains, locus YOL147C, strain pex11, active compounds read low 1.01 | S. cerevisiae deletion strains, locus YOR001W, strain rrp6, active compounds read low 1 | S. cerevisiae deletion strains, locus YOR061W, strain CKA2, active compounds read low 0.993 | S. cerevisiae deletion strains, locus YOR069W, strain VPS5, active compounds read low 1.01 | S. cerevisiae deletion strains, locus YOR070C, strain gyp1, active compounds read low 1 | S. cerevisiae deletion strains, locus YOR080W, strain dia2, active compounds read low 0.995 | S. cerevisiae deletion strains, locus YOR083W, strain WHI5, active compounds read low 0.968 | S. cerevisiae deletion strains, locus YOR106W, strain vam3, active compounds read low 0.961 | S. cerevisiae deletion strains, locus YOR136W, strain idh2, active compounds read low 0.999 | S. cerevisiae deletion strains, locus YOR144C, strain elg1, active compounds read low 1.01 | S. cerevisiae deletion strains, locus YOR184W, strain ser1, active compounds read low 1.02 | S. cerevisiae deletion strains, locus YOR231W, strain MKK1, active compounds read low 0.974 | S. cerevisiae deletion strains, locus YOR265W, strain rbl2, active compounds read low 0.984 | S. cerevisiae deletion strains, locus YOR290C, strain snf2, active compounds read low 0.937 | S. cerevisiae deletion strains, locus YOR316C, strain cot1, active compounds read low 1.01 | S. cerevisiae deletion strains, locus YPL051W, strain arl3, active compounds read low 0.982 | S. cerevisiae deletion strains, locus YPL055C, strain LGE1, active compounds read low 0.975 | S. cerevisiae deletion strains, locus YPL078C, strain atp4, active compounds read low 0.974 | S. cerevisiae deletion strains, locus YPL106C, strain sse1, active compounds read low 0.984 | S. cerevisiae deletion strains, locus YPL240C, strain hsp82, active compounds read low 1.01 | S. cerevisiae deletion strains, locus YPL241C, strain CIN2, active compounds read low 1 | S. cerevisiae deletion strains, locus YPL256C, strain CLN2, active compounds read low 1.02 | S. cerevisiae deletion strains, locus YPR119W, strain clb2, active compounds read low 1.01 | S. cerevisiae deletion strains, locus YPR141C, strain kar3, active compounds read low 1.02 | S. cerevisiae deletion strains, locus YPR163C, strain tif3, active compounds read low 0.987 | S. cerevisiae deletion strains, locus YPR167C, strain met16, active compounds read low 1.01 | S. cerevisiae deletion strains, strain wtn01, active compounds read low 1 | S. cerevisiae strains, strain wild type, active compounds read low 0.981
active: S. cerevisiae deletion strains, locus YNL307C, strain MCK1, active compounds read low 0.902 | S. cerevisiae deletion strains, locus YOR270C, strain vph1, active compounds read low 0.723
